In all, about 8,300 sequences were measured (“log2 fold change of degron read counts, EGFP-low vs EGFP+ sorted cells (limma voom), compound-induced degradation”: median about -1.1, highest 2% from about 3.2 on). What follows is part of a selection rich in the highest values, with near analogues and random picks from the rest.
T1: CRBN, Q96SW2
T1 chain: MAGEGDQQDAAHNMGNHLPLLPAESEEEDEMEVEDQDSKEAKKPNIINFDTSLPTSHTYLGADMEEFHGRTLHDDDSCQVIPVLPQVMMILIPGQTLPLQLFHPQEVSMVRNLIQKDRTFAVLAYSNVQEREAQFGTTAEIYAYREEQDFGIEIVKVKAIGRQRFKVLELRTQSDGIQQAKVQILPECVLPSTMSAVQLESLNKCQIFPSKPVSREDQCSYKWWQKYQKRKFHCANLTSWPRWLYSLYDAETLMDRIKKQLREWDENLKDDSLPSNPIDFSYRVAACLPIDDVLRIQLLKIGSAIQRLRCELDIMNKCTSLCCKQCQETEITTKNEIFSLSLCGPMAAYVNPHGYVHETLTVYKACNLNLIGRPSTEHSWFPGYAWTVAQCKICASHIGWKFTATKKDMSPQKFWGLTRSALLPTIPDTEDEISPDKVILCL

B1: 46F_47G_49P_50I_52G_53R_54K_55F_67L_, Q9UKT9 (peptide)
chain: FGCPICGRKFTQKGNLLRHIKL
B2: 46F_47R_49N_50Q_52G_53R_54V_55F_67L_, Q9UKT9 (peptide)
chain: FRCNQCGRVFTQKGNLLRHIKL
B3: 46F_47Q_49P_50I_52G_53R_54L_55F_67L_, Q9UKT9 (peptide)
chain: FQCPICGRLFTQKGNLLRHIKL
B4: 46F_47V_49E_50I_52G_53A_54F_55F_67L_, Q9UKT9 (peptide)
chain: FVCEICGAFFTQKGNLLRHIKL
B5: 46F_47I_49D_50V_52G_53A_54L_55F_67L_, Q9UKT9 (peptide)
chain: FICDVCGALFTQKGNLLRHIKL
B6: 46F_47C_49P_50Q_52G_53A_54T_55F_67L_, Q9UKT9 (peptide)
chain: FCCPQCGATFTQKGNLLRHIKL
B7: 46F_47L_49P_50I_52G_53R_54E_55F_67L_, Q9UKT9 (peptide)
chain: FLCPICGREFTQKGNLLRHIKL
B8: 46F_47N_49N_50I_52G_53A_54I_55F_67L_, Q9UKT9 (peptide)
chain: FNCNICGAIFTQKGNLLRHIKL
B9: 46F_47Q_49D_50Q_52G_53A_54W_55F_67L_, Q9UKT9 (peptide)
chain: FQCDQCGAWFTQKGNLLRHIKL
B10: 46F_47F_49N_50V_52G_53A_54A_55F_67L_, Q9UKT9 (peptide)
chain: FFCNVCGAAFTQKGNLLRHIKL
B11: 46F_47W_49P_50I_52G_53A_54Y_55F_67L_, Q9UKT9 (peptide)
chain: FWCPICGAYFTQKGNLLRHIKL
B12: 46F_47N_49P_50I_52G_53A_54Y_55F_67L_, Q9UKT9 (peptide)
chain: FNCPICGAYFTQKGNLLRHIKL
B13: 46F_47S_49P_50I_52G_53A_54Y_55F_67L_, Q9UKT9 (peptide)
chain: FSCPICGAYFTQKGNLLRHIKL
B14: 46F_47Q_49P_50I_52G_53A_54Y_55F_67L_, Q9UKT9 (peptide)
chain: FQCPICGAYFTQKGNLLRHIKL
B15: 46F_47C_49P_50I_52G_53A_54Y_55F_67L_, Q9UKT9 (peptide)
chain: FCCPICGAYFTQKGNLLRHIKL
B16: 46F_47I_49P_50I_52G_53A_54Y_55F_67L_, Q9UKT9 (peptide)
chain: FICPICGAYFTQKGNLLRHIKL
B17: 46F_47V_49P_50I_52G_53A_54Y_55F_67L_, Q9UKT9 (peptide)
chain: FVCPICGAYFTQKGNLLRHIKL
B18: 46F_47Y_49P_50I_52G_53A_54Y_55F_67L_, Q9UKT9 (peptide)
chain: FYCPICGAYFTQKGNLLRHIKL
B19: 46F_47T_49P_50I_52G_53A_54Y_55F_67L_, Q9UKT9 (peptide)
chain: FTCPICGAYFTQKGNLLRHIKL

Molecular target: T1, CRBN, Q96SW2
Assay: log2 fold change of degron read counts, EGFP-low vs EGFP+ sorted cells (limma voom), compound-induced degradation; higher = more compound-induced degradation of the degron-EGFP fusion; degrons are variants of IKZF1/3 zinc finger 2; compound dose not given here
Details: Jurkat, 18 h
[1] = compound: compound 19 (5-tert-butyl-thalidomide)
[2] = compound: compound 22 (5-morpholino-thalidomide)
[3] = compound: compound 33 (diphenyl IMiD analogue)
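Further: pooled lentiviral library of zinc finger degron-EGFP fusions in mCherry-positive Jurkat cells, FACS-sorted after compound exposure, with degron abundance counted by next-generation sequencing.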

Sequence | log2 fold change of degron read counts [1] | log2 fold change of degron read counts [2] | log2 fold change of degron read counts [3] | log2 fold change of degron read counts (compound: thalidomide)
B1 | 3.06 | 0.59 | -1.32 | -0.606
B2 | -2.28 | -2.49 | -2.54 | -1.61
B3 | -1.51 | -0.0572 | 0.785 | 2.29
B4 | -0.344 | -0.0422 | 1.09 | 1.08
B5 | -1.82 | -0.923 | 0.0161 | -0.806
B6 | -1.19 | -0.971 | 1.49 | -0.551
B7 | -2.12 | -2.2 | -0.686 | 0.04
B8 | -1.14 | -1.24 | -0.567 | -1.09
B9 | -2.29 | -2.57 | -1.93 | -1.39
B10 | 1.2 | 1.43 | 0.704 | -0.812
B11 | 2.72 | 2.69 | 2.4 | 0.973
B12 | 2.2 | 1.13 | 0.721 | 0.825
B13 | 2.23 | 1.26 | 2.17 | 1.38
B14 | -1.06 | 0.884 | 1.61 | 3.36
B15 | 1.38 | 1.19 | 1.52 | 1.42
B16 | -0.481 | 2.03 | 1.75 | 1.86
B17 | 0.319 | 1.86 | 1.7 | 2.59
B18 | 3.26 | 3.12 | 2.39 | 1.01
B19 | 1 | 2.25 | 2.83 | 3.31
